VACV mCherry inh = qHTS for Stage-Specific Inhibitors of Vaccinia Orthopoxvirus: mCherry Reporter Primary qHTS; Vaccinia virus mCherry reporter infection, fluorescence; Potency, µM (top dose mostly 36.5 µM), hits mostly inhibitors; hit rate 0.63% among 310,000; calls by dose curve; tested in A549 cells; further: nearly all actives have a fitted effect of over 35% in size
FMDV antiviral = High Throughput Screening for Foot and Mouth Disease Virus Antivirals. Potency, µM (titrated, usually from 57.9 µM), most hits filed as inhibitors. FMDV antiviral cell-based qHTS. AID 1159524, 2015. hit rate 1.2% among 410,000; calls by dose curve; tested in HEK293T cells; further: read-out not given here; nearly all actives have a fitted effect of over 45% in size
Marburg entry inh = qHTS for inhibitors of binding or entry into cells for Marburg Virus; Marburg virus pseudotyped entry inhibition, cell reporter; Potency, µM (titrated, usually from 37.8 µM), hits mostly inhibitors; hit rate 1.8% among 300,000; calls by dose curve; tested in HEK293 cells
HCMV antiviral = qHTS Assay for inhibitors of the human cytomegalovirus (HCMV) | HFF cells, HCMV-luciferase reporter, 72 h; hits give low values | activity change, negative = inhibition, % at 57.5 µM | hit rate 4.5% among 410,000 | AID 1259415, 2018; in the data active means activity change below about -60%; inconclusive means no clear call, values can overlap the other calls; inactive means above about -39%
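Luciferase read-out from HCMV-luciferase-infected HFFs (MOI 1 PFU/cell) 72 h post infection at 37C; compounds added after 16 h cell attachment; activity normalized between buffer-only basal and Salinomycin (10uM) inhibitor controls.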
Vaccinia Venus = qHTS for Stage-Specific Inhibitors of Vaccinia Orthopoxvirus: Venus Reporter Primary qHTS; Potency, µM (titrated, usually from 36.5 µM), most hits filed as inhibitors; AID 720580, 2013; Vaccinia virus Venus reporter expression, fluorescence; hit rate 0.46% among 330,000; calls by dose curve; tested in A549 cells; further: nearly all actives have a fitted effect of over 30% in size
Lassa entry inh = qHTS for Inhibitors of binding or entry into cells for Lassa Virus; Lassa virus pseudotype entry inhibition, cell reporter; hit rate 1.2% among 300,000; Potency, µM (series often up to 37.9 µM), most hits filed as inhibitors; AID 540256, 2011; calls by dose curve; tested in HEK293 cells; further: nearly all actives have a fitted effect of over 50% in size
Of the large screens only hits and unclear results are named; the others gave an inactive call. This is a sample that favours compounds with a hit; in the whole collection about 6.5% have one here.

O=C1CC(c2nnc(Cc3ccc(F)cc3)o2)CN1c1ccccc1 (configuration not stated)	none
COC(=O)c1cc2sccc2n1Cc1ccc(F)cc1	HCMV antiviral inconclusive (no result: Marburg entry inh)
O=S(=O)(c1ccccc1F)N1CCC(Oc2ccc(-n3cnnn3)cc2)CC1	HCMV antiviral -62, Vaccinia Venus inconclusive, Lassa entry inh inconclusive
CCOc1ccc(S(=O)(=O)N2CCC(C(=O)N3CCN(c4ccccc4F)CC3)CC2)cc1C	VACV mCherry inh inconclusive, Marburg entry inh inconclusive, Vaccinia Venus inconclusive, Lassa entry inh 7.08µM
c1cnc2[nH]ccc2c1	none (no result: FMDV antiviral, Marburg entry inh, HCMV antiviral, Lassa entry inh)
Cc1cccc(-n2ncc3c(N4CCCC(C)C4)ncnc32)c1 (configuration not stated)	FMDV antiviral 25µM (no result: Marburg entry inh)
O=C(NCc1cccc(F)c1)c1cccc(NC(=O)c2nsc3ccccc23)c1	Lassa entry inh inconclusive (no result: Marburg entry inh)
Cc1cccc2cc(CN(Cc3ccccc3)Cc3nnnn3Cc3ccccc3)c(=O)[nH]c12	none (no result: FMDV antiviral, Marburg entry inh, HCMV antiviral, Lassa entry inh)
NS(=O)(=O)c1ccc(CNC(=S)Nc2ccc(Cl)c(Cl)c2)cc1	Marburg entry inh inconclusive, HCMV antiviral -73.7
CCCCCCCCCCOC(=O)Cn1c(COc2ccccc2)[n+](C)c2ccccc21	VACV mCherry inh inconclusive, FMDV antiviral 35µM, Vaccinia Venus 11µM (no result: Marburg entry inh, Lassa entry inh)
CCC(C)NC(=O)c1ccc2nc(-c3cccs3)c(-c3cccs3)nc2c1 (configuration not stated)	none (no result: FMDV antiviral, Marburg entry inh, HCMV antiviral, Lassa entry inh)
Nc1nc(Nc2ccccc2)nc(NC2CCCCC2)c1[N+](=O)[O-]	VACV mCherry inh inconclusive, Marburg entry inh inconclusive, HCMV antiviral -79, Vaccinia Venus inconclusive, Lassa entry inh inconclusive
O=C(O)c1cc([N+](=O)[O-])ccc1N1CCCCC1	none
COc1ccc(/C=C/C(=O)Nc2ccccc2C(=O)O)cc1OC	Marburg entry inh 1.5µM, HCMV antiviral -81, Lassa entry inh 1.3µM (no result: VACV mCherry inh, Vaccinia Venus)
N#C/C(=C\c1ccc(Sc2ccccc2)o1)c1nc2ccccc2[nH]1	Lassa entry inh inconclusive
CCN1CCc2c(sc(-n3cccc3)c2C(C)NC(=O)Nc2cc(Cl)c(OC)cc2OC)C1 (configuration not stated)	none (no result: Marburg entry inh)
COc1ccc(NS(=O)(=O)c2cccc(C(=O)NNC(=O)COc3ccccc3)c2)cc1	Marburg entry inh inconclusive
COCCN(C(=O)Nc1ccc(OC)cc1)c1nc2ccccc2s1	HCMV antiviral -97
Cc1ccc(CSCC(=O)NCCc2ccccc2)cc1	HCMV antiviral -100, Lassa entry inh inconclusive
COCCn1c(=O)c(C)nc2cnc(N3CCN(C)CC3)nc21	none (no result: VACV mCherry inh, Marburg entry inh, HCMV antiviral, Vaccinia Venus, Lassa entry inh)
CCn1c(SCC(=O)N/N=C/c2ccc(C)o2)nnc1-c1ccc(C(C)(C)C)cc1	FMDV antiviral 32µM, Lassa entry inh inconclusive
CC1(C)N=C(N)N=C(N)N1c1ccc(OCC(=O)Nc2ccccc2)c(Cl)c1	VACV mCherry inh 3.98µM, HCMV antiviral -95.0, Vaccinia Venus inconclusive (no result: Marburg entry inh, Lassa entry inh)
C=C1C(=O)C2=CC1CCC(=O)C1(C)CCC(OC(C)=O)C(C)(C)C1CC2O (configuration not stated)	VACV mCherry inh 2.5µM, FMDV antiviral 7.9µM, Marburg entry inh inconclusive, HCMV antiviral -99, Vaccinia Venus 4µM, Lassa entry inh 13µM
CCCCC(O)(CCCC)C(=O)N/N=C(\C)c1ccc(Cl)cc1	VACV mCherry inh inconclusive, Marburg entry inh 11µM
CN(C(=O)COC(=O)c1ccccc1OCC(=O)Nc1ccc(Br)cc1)c1ccccc1	none (no result: FMDV antiviral, Marburg entry inh, HCMV antiviral, Lassa entry inh)
Cc1ccccc1Nc1n[nH]c(=S)s1	none (no result: Marburg entry inh, Lassa entry inh)
COC1C(O)C(OC2CC[C@]3(C=O)C4C(OC(C)=O)C[C@@]5(C)C(C6=CC(=O)OC6)CC[C@]5(O)C4CC[C@]3(O)C2)OC(C)C1OC(C)=O (some centres not stated)	none (no result: Marburg entry inh, HCMV antiviral, Lassa entry inh)
Cc1ccc(-c2nc(Nc3cccc(O)c3)c3ccccc3n2)cc1	HCMV antiviral inconclusive (no result: VACV mCherry inh, Marburg entry inh, Vaccinia Venus, Lassa entry inh)
O=C1c2ccccc2NC(c2ccccc2O)N1Cc1ccco1 (configuration not stated)	none (no result: FMDV antiviral, Marburg entry inh, HCMV antiviral, Lassa entry inh)
COC(=O)c1cc(NC(=S)NCc2ccc(Cl)cc2)cc(C(=O)OC)c1	FMDV antiviral inconclusive, HCMV antiviral -76
Cc1ccc(S(=O)(=O)Nc2ccc3c(c2)CC(=O)N([C@H](C)CO)C[C@@H](C)[C@H](CN(C)Cc2ccc(-c4ccccc4)cc2)O3)cc1	VACV mCherry inh inconclusive, Vaccinia Venus inconclusive (no result: Marburg entry inh, HCMV antiviral, Lassa entry inh)
Cc1ccc(/C=C2\CCC(C3CCCC3)C2=O)cc1 (configuration not stated)	Marburg entry inh inconclusive, HCMV antiviral inconclusive
COc1cccc(NC(=O)CSc2nc3c([nH]c4ccccc43)c(=O)n2-c2cccc(Cl)c2)c1	HCMV antiviral -74, Lassa entry inh inconclusive (no result: Marburg entry inh)
Cn1cc(-c2cc3n(n2)CCC(=O)N3CCCC(=O)NCc2ccc(F)cc2)c2ccccc21	Lassa entry inh inconclusive (no result: Marburg entry inh)
Cc1sc2ccccc2[n+]1CC(=O)c1ccc(F)cc1	none (no result: FMDV antiviral, Marburg entry inh, HCMV antiviral, Lassa entry inh)
CCC(=O)N1CCc2cc(Br)cc(S(=O)(=O)CCC(=O)NCCc3cccc(C)c3)c21	none (no result: Marburg entry inh)
CC(C)c1ccc(C2=CC(c3cccc(Cl)c3)n3c(nc4ccccc43)N2)cc1 (configuration not stated)	HCMV antiviral -63.2 (no result: Marburg entry inh)
CC(C)CCN1C(Nc2ccccc2)=NC[C@@H]1Cc1ccccc1	none (no result: Marburg entry inh, Lassa entry inh)
Cc1c(CCOC(=O)C23CC4(C)CC(C)(CC(C)(C4)C2)C3)sc[n+]1CC(=O)c1ccccc1	VACV mCherry inh inconclusive, FMDV antiviral 28µM, Marburg entry inh inconclusive, HCMV antiviral -100, Vaccinia Venus inconclusive
O=C1Nc2ccccc2C1(O)c1ccccc1 (configuration not stated)	none (no result: VACV mCherry inh, Marburg entry inh, Vaccinia Venus, Lassa entry inh)
COc1ccc(CN(Cc2ccco2)C(=O)COc2ccccc2OC)cc1	none
COc1ccc(C2=Nn3c(nnc3-c3ccccc3F)SC2)cc1OC1CCOC1 (configuration not stated)	none (no result: VACV mCherry inh, Marburg entry inh, Vaccinia Venus, Lassa entry inh)
CC(CCCN(C)C)C(Cc1ccccc1)c1ccccc1 (configuration not stated)	Marburg entry inh inconclusive, HCMV antiviral -78, Lassa entry inh inconclusive
CCCOc1ccc(-c2nc(C#N)c(N3CCN(C)CC3)o2)cc1	none (no result: VACV mCherry inh)
N[C@H](Cn1ccc(=O)[nH]c1=O)C(=O)O	none (no result: VACV mCherry inh, FMDV antiviral, HCMV antiviral, Vaccinia Venus, Lassa entry inh)
C=C(C)CCCN1C=C(C(C)=O)C(c2ccccc2)NC1=O (configuration not stated)	none (no result: VACV mCherry inh, FMDV antiviral, HCMV antiviral, Vaccinia Venus, Lassa entry inh)
COc1ccc(NC(=O)C2CCCN(S(=O)(=O)c3cccnc3)C2)cc1OC (configuration not stated)	none (no result: VACV mCherry inh, Marburg entry inh, Vaccinia Venus, Lassa entry inh)
CCOC(=O)N1CCC(NC(=O)CSCc2nc(-c3ccc(C)cc3)oc2C)CC1	FMDV antiviral inconclusive, HCMV antiviral -63.2 (no result: VACV mCherry inh, Marburg entry inh, Vaccinia Venus, Lassa entry inh)
Cc1ccc(SCc2cn3ccccc3n2)cc1	Marburg entry inh inconclusive, HCMV antiviral inconclusive, Lassa entry inh inconclusive

High-throughput results from PubChem BioAssay.
